{"source": "the supplement of paper PMC6522484", "key": {"DLD1 [1]": {"system": "DLD1", "assay": "cell viability (CellTiter-Glo) relative to plate median (fraction of plate median); higher = more viable cells", "details": "5 µM; treatment time 24 h; reporter: 7TFP", "method_in_brief": "(§1)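 After seeding in 384-well plates, colorectal cancer cell lines carrying stable lentiviral TCF/Wnt firefly luciferase reporters (7TFP or TCF4/Wnt) were left 24 h. Library compounds were then added at a final 5 µM for 24 h. A Tecan F500 reader measured firefly luciferase or CellTiterGlo luminescence on parallel plates, with each well normalised to the plate median by webcellHTS2 (additive, no log transformation), and two independent replicates averaged.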"}, "HCT116": {"system": "HCT116", "assay": "cell viability (CellTiter-Glo) relative to plate median (fraction of plate median); higher = more viable cells", "details": "5 µM; treatment time 24 h; reporter: TCF4/Wnt", "method_in_brief": "as §1"}, "SW480 [2]": {"system": "SW480", "assay": "cell viability (CellTiter-Glo) relative to plate median (fraction of plate median); higher = more viable cells", "details": "5 µM; treatment time 24 h; reporter: 7TFP", "method_in_brief": "as §1"}, "DLD1 [3]": {"system": "DLD1", "assay": "TCF/Wnt firefly luciferase reporter signal relative to plate median (fraction of plate median); higher = higher Wnt reporter signal", "details": "5 µM; treatment time 24 h; reporter: 7TFP", "method_in_brief": "as §1"}, "SW480 [4]": {"system": "SW480", "assay": "TCF/Wnt firefly luciferase reporter signal relative to plate median (fraction of plate median); higher = higher Wnt reporter signal", "details": "5 µM; treatment time 24 h; reporter: 7TFP", "method_in_brief": "as §1"}}, "note": "± gives the standard deviation of the averaged measurements."}
{"smiles": "C[C@@H]([C@H]1OC(C)(C)[C@@H](O)[C@H]1O)[C@@H]1CC[C@]2(C)C3=CC[C@H]4C(C)(C)C(=O)CC[C@]4(C)[C@H]3CC[C@@]12C", "values": [{"measurement": "cell viability", "setting": "DLD1 [1]", "value": "1.1 ± 0.19"}, {"measurement": "cell viability", "setting": "HCT116", "value": "0.998 ± 0.1"}, {"measurement": "cell viability", "setting": "SW480 [2]", "value": "1.07 ± 0.042"}, {"measurement": "TCF/Wnt firefly luciferase reporter signal", "setting": "DLD1 [3]", "value": "1.01 ± 0.084"}, {"measurement": "TCF/Wnt firefly luciferase reporter signal", "setting": "SW480 [4]", "value": "0.884 ± 0.065"}]}
{"smiles": "CC(=O)c1cc(CC=C(C)C)c(O)c(CC=C(C)C)c1", "values": [{"measurement": "cell viability", "setting": "DLD1 [1]", "value": "1.05 ± 0.014"}, {"measurement": "cell viability", "setting": "HCT116", "value": "1.02 ± 0.035"}, {"measurement": "cell viability", "setting": "SW480 [2]", "value": "0.95 ± 0.011"}, {"measurement": "TCF/Wnt firefly luciferase reporter signal", "setting": "DLD1 [3]", "value": "1.08 ± 0.15"}, {"measurement": "TCF/Wnt firefly luciferase reporter signal", "setting": "SW480 [4]", "value": "1.14 ± 0.064"}]}
{"smiles": "CC(=O)c1ccc[nH]1", "values": [{"measurement": "cell viability", "setting": "DLD1 [1]", "value": "0.992 ± 0.04"}, {"measurement": "cell viability", "setting": "HCT116", "value": "1.03 ± 0.048"}, {"measurement": "cell viability", "setting": "SW480 [2]", "value": "1.025 ± 0.0071"}, {"measurement": "TCF/Wnt firefly luciferase reporter signal", "setting": "DLD1 [3]", "value": "0.87 ± 0.23"}, {"measurement": "TCF/Wnt firefly luciferase reporter signal", "setting": "SW480 [4]", "value": "0.798 ± 0.14"}]}
{"smiles": "COc1cc(O)c2c(c1)C(=O)c1cc(C)cc(O)c1C2=O", "values": [{"measurement": "cell viability", "setting": "DLD1 [1]", "value": "0.973 ± 0.017"}, {"measurement": "cell viability", "setting": "HCT116", "value": "0.979 ± 0.016"}, {"measurement": "cell viability", "setting": "SW480 [2]", "value": "1.01 ± 0.12"}, {"measurement": "TCF/Wnt firefly luciferase reporter signal", "setting": "DLD1 [3]", "value": "0.949 ± 0.015"}, {"measurement": "TCF/Wnt firefly luciferase reporter signal", "setting": "SW480 [4]", "value": "1.09 ± 0.057"}]}
{"smiles": "CC(=O)O[C@@H]1C[C@H]2C(C)(C)[C@H](O)C[C@H](O)[C@]2(C)[C@H]2CC[C@@]3(C)[C@H](c4ccoc4)OC(=O)[C@H]4O[C@]43[C@@]21C", "values": [{"measurement": "cell viability", "setting": "DLD1 [1]", "value": "0.9065 ± 0.005"}, {"measurement": "cell viability", "setting": "HCT116", "value": "0.942 ± 0.012"}, {"measurement": "cell viability", "setting": "SW480 [2]", "value": "0.977 ± 0.0014"}, {"measurement": "TCF/Wnt firefly luciferase reporter signal", "setting": "DLD1 [3]", "value": "1 ± 0.11"}, {"measurement": "TCF/Wnt firefly luciferase reporter signal", "setting": "SW480 [4]", "value": "0.892 ± 0.033"}]}
{"smiles": "N[C@@H](C(=O)N[C@@H]1C(=O)N2C(C(=O)O)=C(Cl)CS[C@H]12)c1ccccc1", "values": [{"measurement": "cell viability", "setting": "DLD1 [1]", "value": "0.963 ± 0.029"}, {"measurement": "cell viability", "setting": "HCT116", "value": "0.955 ± 0.064"}, {"measurement": "cell viability", "setting": "SW480 [2]", "value": "0.953 ± 0.028"}, {"measurement": "TCF/Wnt firefly luciferase reporter signal", "setting": "DLD1 [3]", "value": "0.897 ± 0.079"}, {"measurement": "TCF/Wnt firefly luciferase reporter signal", "setting": "SW480 [4]", "value": "0.742 ± 0.025"}]}
{"smiles": "CCOC(=O)C1=C(C)NC(C)=C(C(=O)OC)C1c1cccc([N+](=O)[O-])c1", "note": "(stereo not given)", "values": [{"measurement": "cell viability", "setting": "DLD1 [1]", "value": "0.964 ± 0.03"}, {"measurement": "cell viability", "setting": "HCT116", "value": "1.02 ± 0.15"}, {"measurement": "cell viability", "setting": "SW480 [2]", "value": "0.95 ± 0.057"}, {"measurement": "TCF/Wnt firefly luciferase reporter signal", "setting": "DLD1 [3]", "value": "1.06 ± 0.035"}, {"measurement": "TCF/Wnt firefly luciferase reporter signal", "setting": "SW480 [4]", "value": "1.01 ± 0.039"}]}
{"smiles": "C[C@@H]1CC[C@@]2(OC1)O[C@H]1C[C@H]3[C@@H]4CC[C@H]5C[C@@H](O)CC[C@]5(C)[C@H]4CC[C@]3(C)[C@H]1[C@@H]2C", "values": [{"measurement": "cell viability", "setting": "DLD1 [1]", "value": "0.953 ± 0.0057"}, {"measurement": "cell viability", "setting": "HCT116", "value": "0.875 ± 0.037"}, {"measurement": "cell viability", "setting": "SW480 [2]", "value": 1.01}, {"measurement": "TCF/Wnt firefly luciferase reporter signal", "setting": "DLD1 [3]", "value": "1.06 ± 0.028"}, {"measurement": "TCF/Wnt firefly luciferase reporter signal", "setting": "SW480 [4]", "value": "0.931 ± 0.037"}]}
{"smiles": "COc1ccc(-c2oc3cc(O[C@@H]4O[C@H](CO)[C@@H](O)[C@H](O)[C@H]4O)c(OC)c(O)c3c(=O)c2OC)cc1O", "values": [{"measurement": "cell viability", "setting": "DLD1 [1]", "value": "1.05 ± 0.057"}, {"measurement": "cell viability", "setting": "HCT116", "value": "1.19 ± 0.17"}, {"measurement": "cell viability", "setting": "SW480 [2]", "value": 1}, {"measurement": "TCF/Wnt firefly luciferase reporter signal", "setting": "DLD1 [3]", "value": "1.05 ± 0.035"}, {"measurement": "TCF/Wnt firefly luciferase reporter signal", "setting": "SW480 [4]", "value": "1.02 ± 0.11"}]}
{"smiles": "CO/N=C1\\C[C@]2(C[C@@H]3C[C@@H](C/C=C(\\C)C[C@@H](C)/C=C/C=C4\\CO[C@@H]5[C@H](O)C(C)=C[C@@H](C(=O)O3)[C@]45O)O2)O[C@H](/C(C)=C/C(C)C)[C@H]1C", "values": [{"measurement": "cell viability", "setting": "DLD1 [1]", "value": "0.891 ± 0.0092"}, {"measurement": "cell viability", "setting": "HCT116", "value": "0.921 ± 0.019"}, {"measurement": "cell viability", "setting": "SW480 [2]", "value": "0.896 ± 0.042"}, {"measurement": "TCF/Wnt firefly luciferase reporter signal", "setting": "DLD1 [3]", "value": "0.939 ± 0.24"}, {"measurement": "TCF/Wnt firefly luciferase reporter signal", "setting": "SW480 [4]", "value": "0.932 ± 0.11"}]}
{"smiles": "C[C@@H]1C[C@H]2[C@@H]3CCC4=CC(=O)C=C[C@]4(C)[C@@]3(F)[C@@H](O)C[C@]2(C)[C@@]1(O)C(=O)COP(=O)(O)O", "values": [{"measurement": "cell viability", "setting": "DLD1 [1]", "value": "1.03 ± 0.052"}, {"measurement": "cell viability", "setting": "HCT116", "value": "1.02 ± 0.075"}, {"measurement": "cell viability", "setting": "SW480 [2]", "value": "1.01 ± 0.093"}, {"measurement": "TCF/Wnt firefly luciferase reporter signal", "setting": "DLD1 [3]", "value": "0.954 ± 0.065"}, {"measurement": "TCF/Wnt firefly luciferase reporter signal", "setting": "SW480 [4]", "value": "0.906 ± 0.0014"}]}
{"smiles": "CC(=O)Nc1c(I)cc(I)c(C(=O)O)c1I", "values": [{"measurement": "cell viability", "setting": "DLD1 [1]", "value": "1 ± 0.16"}, {"measurement": "cell viability", "setting": "HCT116", "value": "0.987 ± 0.014"}, {"measurement": "cell viability", "setting": "SW480 [2]", "value": "0.946 ± 0.055"}, {"measurement": "TCF/Wnt firefly luciferase reporter signal", "setting": "DLD1 [3]", "value": "0.995 ± 0.092"}, {"measurement": "TCF/Wnt firefly luciferase reporter signal", "setting": "SW480 [4]", "value": "1.09 ± 0.099"}]}
{"smiles": "C=C1C(=O)O[C@H]2[C@H]1CC/C(C)=C/CC[C@@]1(C)O[C@@H]21", "values": [{"measurement": "cell viability", "setting": "DLD1 [1]", "value": "0.84 ± 0.12"}, {"measurement": "cell viability", "setting": "HCT116", "value": "0.998 ± 0.017"}, {"measurement": "cell viability", "setting": "SW480 [2]", "value": "0.886 ± 0.044"}, {"measurement": "TCF/Wnt firefly luciferase reporter signal", "setting": "DLD1 [3]", "value": "0.825 ± 0.096"}, {"measurement": "TCF/Wnt firefly luciferase reporter signal", "setting": "SW480 [4]", "value": "0.836 ± 0.049"}]}
{"smiles": "OC(CCN1CCCC1)(c1ccccc1)C1CCCCC1", "note": "(stereo not given)", "values": [{"measurement": "cell viability", "setting": "DLD1 [1]", "value": 1.03}, {"measurement": "cell viability", "setting": "HCT116", "value": "1.01 ± 0.043"}, {"measurement": "cell viability", "setting": "SW480 [2]", "value": "1.03 ± 0.054"}, {"measurement": "TCF/Wnt firefly luciferase reporter signal", "setting": "DLD1 [3]", "value": "1.12 ± 0.15"}, {"measurement": "TCF/Wnt firefly luciferase reporter signal", "setting": "SW480 [4]", "value": "0.981 ± 0.017"}]}
{"smiles": "NCCCC(O)(P(=O)(O)O)P(=O)(O)O", "values": [{"measurement": "cell viability", "setting": "DLD1 [1]", "value": "0.98 ± 0.028"}, {"measurement": "cell viability", "setting": "HCT116", "value": "0.974 ± 0.12"}, {"measurement": "cell viability", "setting": "SW480 [2]", "value": "0.963 ± 0.0042"}, {"measurement": "TCF/Wnt firefly luciferase reporter signal", "setting": "DLD1 [3]", "value": "0.974 ± 0.12"}, {"measurement": "TCF/Wnt firefly luciferase reporter signal", "setting": "SW480 [4]", "value": "1.02 ± 0.03"}]}
{"smiles": "CO[C@H]1[C@H](O)[C@@H](O)[C@H](O)[C@H](O)[C@H]1O", "values": [{"measurement": "cell viability", "setting": "DLD1 [1]", "value": "0.981 ± 0.018"}, {"measurement": "cell viability", "setting": "HCT116", "value": "0.953 ± 0.026"}, {"measurement": "cell viability", "setting": "SW480 [2]", "value": "1.03 ± 0.014"}, {"measurement": "TCF/Wnt firefly luciferase reporter signal", "setting": "DLD1 [3]", "value": "1.11 ± 0.13"}, {"measurement": "TCF/Wnt firefly luciferase reporter signal", "setting": "SW480 [4]", "value": "1.1 ± 0.092"}]}
{"smiles": "C[C@@H]1Cc2cc(O)cc(O)c2C(=O)O1", "note": "[6-Hydroxymellein]", "values": [{"measurement": "cell viability", "setting": "DLD1 [1]", "value": "0.98 ± 0.0071"}, {"measurement": "cell viability", "setting": "HCT116", "value": "0.987 ± 0.018"}, {"measurement": "cell viability", "setting": "SW480 [2]", "value": "1.015 ± 0.0071"}, {"measurement": "TCF/Wnt firefly luciferase reporter signal", "setting": "DLD1 [3]", "value": "0.927 ± 0.1"}, {"measurement": "TCF/Wnt firefly luciferase reporter signal", "setting": "SW480 [4]", "value": "0.974 ± 0.037"}]}
